Screening results deposited in PubChem by National Center for Advancing Translational Sciences (NCATS).
A selection: hits, their analogues and other compounds. The true share with any hit is near 3.7%.
D3 ag – qHTS of D3 Dopamine Receptor Agonist: qHTS; 0.58% of 410,000 active; D(3) dopamine receptor (Homo sapiens), P35462; D3R DiscoveRx beta-arrestin cells, luminescence, 90 min; max activation, %; AID 652048, 2013; in the data active means max activation above about 30%
Target sequence (P35462 whole entry, looked up): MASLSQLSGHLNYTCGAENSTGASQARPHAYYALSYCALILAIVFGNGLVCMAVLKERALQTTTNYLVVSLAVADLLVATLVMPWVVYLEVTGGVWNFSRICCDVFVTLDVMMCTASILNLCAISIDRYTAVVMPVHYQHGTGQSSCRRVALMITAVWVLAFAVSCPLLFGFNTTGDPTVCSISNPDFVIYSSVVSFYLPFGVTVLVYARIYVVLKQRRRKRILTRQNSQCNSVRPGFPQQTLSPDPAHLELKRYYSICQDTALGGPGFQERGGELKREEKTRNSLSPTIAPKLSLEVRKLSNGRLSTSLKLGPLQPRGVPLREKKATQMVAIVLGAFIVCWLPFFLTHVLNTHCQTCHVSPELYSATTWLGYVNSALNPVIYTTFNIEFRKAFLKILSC
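Agonist mode: compounds and dopamine controls were applied to plated cells for 90 min at 37 degrees C after an overnight attachment at 1500 cells/well. Luminescent read-out followed 30 - 60 minutes at room temperature with DiscoveRx detection reagent.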
D3 antag – qHTS of D3 Dopamine Receptor Antagonist: qHTS. 2.5% of 360,000 active. max response, negative = inhibition, %. D3R cells, DiscoveRx beta-arrestin luminescence, antagonist mode; active compounds read low. AID 652054, 2013. D(3) dopamine receptor (Homo sapiens), P35462; in the data active means max response below about -50%; inconclusive means no clear call, values can overlap the other calls
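Cells plated overnight at 1500 cells/well, then exposed to library compounds with dopamine controls for 90 minutes at 37 degrees C. DiscoveRx reagent added for 30–60 minutes at room temperature; luminescence read, quantitative HTS format.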
BRCA1 expr act – qHTS Assay to Identify Small Molecule Activators of BRCA1 Expression; MCF7-BRCA1-FFLuc reporter, luminescence, 48 h; response scale: scaled: vehicle 0%, 10 µM genistein 100%; Potency, µM (top dose mostly 46.1 µM), actives largely listed as activators; 1.1% of 380,000 active; AID 624202, 2012; further: nearly all actives have a fitted effect of over 80% in size
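Using MCF7 cells harboring a BRCA1 firefly luciferase reporter, plated 2 h before compound pinning, the screen measured luminescence after 48 h incubation. Responses were normalized to DMSO and 10 microM genistein, then fitted for concentration-effect.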
B2AR arrestin – qHTS assay of beta-arrestin-biased ligands of beta2-adrenergic receptor. Potency, µM (highest dose often 46.1 µM), actives largely listed as activators. beta-arrestin recruitment to beta2AR, cell-based reporter. Beta-2 adrenergic receptor (Homo sapiens), P07550. AID 492947, 2010. 0.02% of 330,000 active; further: nearly all actives have a fitted effect of over 65% in size
PTHR1 agonist – qHTS for PTHR1 Agonists: Primary Screen. Parathyroid hormone/parathyroid hormone-related peptide receptor (Homo sapiens), Q03431. HEK293 GP2 PTHR1 cells, GloSensor cAMP luminescence, 1 h. Potency, µM (series often up to 115 µM), usual class: activators. 0.075% of 410,000 active; further: nearly all actives have a fitted effect of over 55% in size
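HEK-293-derived GP2 cells expressing PTHR1 and a GloSensor cAMP reporter, 3,000/well, plated overnight, given luciferin plus IBMX (each 0.5 mM as added) for 1 h at 37 °C, then compound for 1 h at 37 °C. Luminescence was read after 15 min at room temperature.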
RGS4 inhibitor – Inhibitors of Regulator of G Protein Signaling (RGS) 4: qHTS. 0.039% of 390,000 active. AID 504845, 2011. Transcreener GDP fluorescence polarization, RGS4-accelerated GTP hydrolysis. Potency, µM (top dose mostly 114 µM), most hits filed as inhibitors. Regulator of G-protein signaling 4 (Homo sapiens), P49798; further: nearly all actives have a fitted effect of over 75% in size
Target sequence (P49798 whole entry, looked up): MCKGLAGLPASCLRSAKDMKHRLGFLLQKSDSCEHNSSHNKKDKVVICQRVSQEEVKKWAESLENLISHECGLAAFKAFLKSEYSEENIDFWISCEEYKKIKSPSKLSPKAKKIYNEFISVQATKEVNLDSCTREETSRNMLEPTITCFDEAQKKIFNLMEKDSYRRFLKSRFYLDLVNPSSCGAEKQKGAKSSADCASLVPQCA
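MLSMR compounds (23 nl, pin-transferred) preincubated 10 min at room temperature with a 500nM (2x) first reagent, then RGS4 at 900nM (2x) plus Transcreener GDP mix added; fluorescence polarization (620/688 nm) read before and after 90 min at 30 °C.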
Each line names hits and unclear results; the compound was inactive in the other large screens; ! = not confirmed by another sample. Unless noted, the call rests on the fitted dose curve; in most records, active means well fitted curve in the direction sought with a large enough effect; inconclusive means small, poorly fitted or top-dose-only effect, or another doubt; inactive means no such curve, though single readings can be large; an effect the other way counts as inactive or inconclusive.

Clc1ccc2nc(CN3CCCCCC3)cn2c1	D3 antag -85
O=C(Cn1c(=O)n(Cc2ccccc2)c(=O)c2sc3ccccc3c21)Nc1ccc(F)cc1	none (no result: D3 antag, B2AR arrestin)
Cc1cccc(C)c1-n1c(C)cc(/C=N/NC(N)=S)c1C	D3 antag -84, B2AR arrestin inconclusive, RGS4 inhibitor inconclusive
CCNC(=S)N/N=C(\C)c1ccc2ccccc2c1OC(F)F	D3 ag 30
Cc1cc(C(C)(C)C)c(O)c(C)c1CC1=NCCN1	D3 antag -98.4
CC(OC(=O)c1ccc2ccccc2c1)C(=O)N(C)Cc1ccccc1 (stereo not drawn)	none
COC(=O)c1ccc(COC(=O)c2cccnc2Cl)cc1	BRCA1 expr act 13µM
O=c1/c(=C/c2ccco2)sc2n1CN(c1cccc(Br)c1)CN=2	D3 antag -61
Cc1ccc(C(=O)Nc2ccc3ncccc3c2)cc1	BRCA1 expr act inconclusive
O=C(NCc1ccc(F)cc1)c1nc(-c2cccs2)no1	none
Cc1cc(C)[n+]2n1C(=O)C(c1ccccc1)=C2[O-]	D3 ag 50!
Cc1cccc(CCN2CCN=C2Nc2ccccc2)c1	D3 antag -56
COc1ccc(-n2nc3c(N4CCC(C(=O)NCc5cccc(C)c5)CC4)nnc(C)c3c2C)cc1	D3 antag -59
CN(C)/C=N/C(=S)Nc1ccc(Cl)cc1Cl	BRCA1 expr act 5µM
CCOC(=O)c1c(SCCN2CCCC2)n(-c2ccccc2)c(=S)n(-c2ccccc2)c1=O	D3 antag -119, RGS4 inhibitor inconclusive (no result: B2AR arrestin)
CCOc1ccc(-c2nonc2NC(=O)COc2ccccc2)cc1	none (no result: D3 antag, BRCA1 expr act, B2AR arrestin)
CC(C)[C@H](NC(=O)N1CCn2c1nc1ccccc12)C(=O)NCC1CCCO1 (stereo partly drawn)	none
Brc1ccc(CNc2ccc3ncccc3c2)cc1	BRCA1 expr act 8.91µM
O=C(C[n+]1cccc(CNC(=O)c2ccc(OC(F)F)cc2)c1)Nc1cc(C(F)(F)F)ccc1Cl	D3 antag -64
COC(=O)[C@H](Cc1c[nH]c2ccccc12)NC(=O)Nc1ccccc1OC	none
COC(=O)c1ccc(/C=C/c2ccc3cccc(OC(C)=O)c3n2)cc1	D3 antag -64, BRCA1 expr act inconclusive
O=c1c2ccccc2[nH]c(=S)n1CCN1CCCC1	none
COc1ccc(-c2nc3ccccc3c(=O)n2O)cc1	D3 antag inconclusive, PTHR1 agonist 50µM
COc1ccc(C(CNC(=O)COc2cc(C)c(Cl)c(C)c2)N2CCCCC2)cc1 (stereo not drawn)	D3 antag -91.7
O=C(COc1ccc2c(c1)CCC2)N1CCc2ccccc21	BRCA1 expr act 10µM
CCOC(=O)c1c(NC(=O)CSc2nnc3c(n2)[nH]c2ccccc23)sc2c1CCN(C)C2	D3 antag -60, RGS4 inhibitor inconclusive (no result: B2AR arrestin)
CC(/C=N/Nc1nnc(C)c(=O)[nH]1)=C\c1ccccc1	BRCA1 expr act 10µM
COc1cc(C2Nc3ccccc3NC3=C2C(=O)CC(C)(C)C3)cc(OC)c1OC(C)=O (stereo not drawn)	none
CCc1ccc(OCc2ccc(C(=O)NCc3ccccn3)o2)cc1	D3 antag -70, BRCA1 expr act inconclusive
COC(=O)Nc1ccc2ccc3c(NC(=O)OC)ccc4ccc1c2c43	none (no result: B2AR arrestin)
Cc1cccc(S(=O)(=O)NC(=O)C2(C)CCN2C(=O)C/C=C/c2ccccc2)c1 (stereo not drawn)	none (no result: B2AR arrestin, RGS4 inhibitor)
Cc1ccc(NS(=O)(=O)c2ccc(NC(=O)c3ccccc3C(=O)O)cc2)cc1C	none (no result: B2AR arrestin)
CC(C)C(=O)N1CCCC1(C)C(=O)N(C)Cc1cccc2ccccc12 (stereo not drawn)	none (no result: B2AR arrestin, RGS4 inhibitor)
CCOc1ccc(CCNC(=O)CSc2nnnn2-c2ccccc2Cl)cc1OCC	none (no result: D3 antag, B2AR arrestin)
Clc1ccc(CN2CCC(c3ccccc3)CC2)cc1	D3 antag -130.7
Cc1ccc(CN2CCC(c3cc(-c4cccs4)n[nH]3)CC2)cc1	D3 antag -78
CCOc1ccc(C(=O)Nc2ccc(N3CCN(C)CC3)cc2)cc1	none
Cc1ccccc1-c1nc2scc(CCNS(=O)(=O)c3ccccc3)n2n1	none (no result: D3 antag, BRCA1 expr act, B2AR arrestin)
OCC(CBr)(CBr)CBr	D3 antag -54
CN1CCN(c2nc(NCCOC34CC5CC(CC(C5)C3)C4)nc(OCC(F)(F)F)n2)CC1	D3 antag -61
O=C(C1CCN(S(=O)(=O)c2cc(Cl)ccc2Cl)CC1)N1CCCC1	none
C/C(=N\NC(=O)c1ccc(F)cc1)c1ccccn1	D3 antag -113
CC1(C(=O)Nc2ccc(Cl)c(Cl)c2)CCN1C(=O)CC1CCCC1 (stereo not drawn)	none (no result: B2AR arrestin, RGS4 inhibitor)
CC(=O)Oc1ccc(-c2cc3ccc(OC(C)=O)cc3oc2=O)cc1	BRCA1 expr act 5.6µM (no result: B2AR arrestin)
CC1=C(C(=O)N2CCCCCC2)CC(CC(=O)NCC2CCCCC2)C(=O)N1Cc1ccccc1 (stereo not drawn)	none (no result: B2AR arrestin, RGS4 inhibitor)
Cc1cc(C)c(C#N)c(SCC(=O)Nc2ccc3c(c2)OCO3)n1	D3 antag inconclusive, BRCA1 expr act 11µM
Cc1ccc(Nc2nc(N)nc(COC(=O)C3=COCCO3)n2)cc1	BRCA1 expr act 3.98µM, PTHR1 agonist inconclusive
COc1ccc(C(CNC(=O)C(C)(C)Oc2ccc(Cl)cc2)N2CCCC2)cc1 (stereo not drawn)	D3 antag -114.3
O=C(Nc1ccc2cn[nH]c2c1)c1c(Cl)cccc1Cl	none
COCCC(=O)N1CCCC(CCC(=O)NCc2ccc(F)c(F)c2)C1 (stereo not drawn)	none
CCN1C(=O)[C@H]2[C@@H](c3ccc(-c4ccc(F)cc4)c(OC)c3)N[C@@](C)(C(=O)OC)[C@H]2C1=O	D3 antag -51
CCOCCCNC(=S)NNC(=O)CCn1nc(C)c(Br)c1C	D3 antag -97.1
CN(C)c1cc(NC(=O)CNC(C)(C)C)c(O)c2c1C[C@H]1C[C@H]3[C@H](N(C)C)C(=O)C(C(N)=O)=C(O)[C@@]3(O)C(=O)C1=C2O	none (no result: D3 antag, BRCA1 expr act, B2AR arrestin, PTHR1 agonist, RGS4 inhibitor)
COc1ccccc1NS(=O)(=O)c1cccc(C(=O)NCC(c2cccs2)N(C)C)c1 (stereo not drawn)	D3 antag -85.3 (no result: B2AR arrestin)
Cc1ccc(NC(=S)NC(=O)CC2CC(C)(C)OC2=O)cc1 (stereo not drawn)	none
